Drawing on ChEMBL document CHEMBL1961873, “Compounds: GSK PKIS; Assays: Nanosyn kinase panel” (2012), this text covers inhibition for six compounds.

Test [1] addresses Mitogen-activated protein kinase kinase kinase kinase 4 (Homo sapiens) (UniProt O95819). As to conditions: at 1 µM.
Test [2] has as its target Dual specificity mitogen-activated protein kinase kinase 1 (Homo sapiens) (UniProt Q02750). The following applies: at 0.1 µM.
The target is the same in test [3]. The following applies: at 1 µM.
For test [4], the target named is Misshapen-like kinase 1 (Homo sapiens) (UniProt Q8N4C8). The following applies: at 0.1 µM.
The target is the same in test [5]. The following applies: at 1 µM.
Test [6] deals with T1, Serine/threonine-protein kinase 4 (Homo sapiens) (UniProt Q13043).
T1 sequence (whole entry): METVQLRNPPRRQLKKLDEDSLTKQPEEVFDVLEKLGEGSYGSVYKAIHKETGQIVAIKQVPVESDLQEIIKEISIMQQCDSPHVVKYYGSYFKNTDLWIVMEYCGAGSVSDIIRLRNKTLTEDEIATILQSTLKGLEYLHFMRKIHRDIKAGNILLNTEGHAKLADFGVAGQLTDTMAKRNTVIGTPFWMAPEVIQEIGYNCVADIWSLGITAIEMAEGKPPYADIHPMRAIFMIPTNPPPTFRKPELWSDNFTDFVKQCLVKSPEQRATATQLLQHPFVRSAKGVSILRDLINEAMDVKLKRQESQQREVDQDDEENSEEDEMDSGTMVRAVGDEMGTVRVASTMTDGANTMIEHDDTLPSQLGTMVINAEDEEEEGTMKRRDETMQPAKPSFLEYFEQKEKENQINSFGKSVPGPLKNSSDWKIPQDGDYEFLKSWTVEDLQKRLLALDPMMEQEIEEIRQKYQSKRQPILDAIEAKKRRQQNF
The following applies: at 0.1 µM.

The target of test [7] is T1, Serine/threonine-protein kinase 4 (Homo sapiens). The following applies: at 1 µM.
The target of test [8] is T2, Serine/threonine-protein kinase 3 (Homo sapiens) (UniProt Q13188).
T2 sequence (whole entry): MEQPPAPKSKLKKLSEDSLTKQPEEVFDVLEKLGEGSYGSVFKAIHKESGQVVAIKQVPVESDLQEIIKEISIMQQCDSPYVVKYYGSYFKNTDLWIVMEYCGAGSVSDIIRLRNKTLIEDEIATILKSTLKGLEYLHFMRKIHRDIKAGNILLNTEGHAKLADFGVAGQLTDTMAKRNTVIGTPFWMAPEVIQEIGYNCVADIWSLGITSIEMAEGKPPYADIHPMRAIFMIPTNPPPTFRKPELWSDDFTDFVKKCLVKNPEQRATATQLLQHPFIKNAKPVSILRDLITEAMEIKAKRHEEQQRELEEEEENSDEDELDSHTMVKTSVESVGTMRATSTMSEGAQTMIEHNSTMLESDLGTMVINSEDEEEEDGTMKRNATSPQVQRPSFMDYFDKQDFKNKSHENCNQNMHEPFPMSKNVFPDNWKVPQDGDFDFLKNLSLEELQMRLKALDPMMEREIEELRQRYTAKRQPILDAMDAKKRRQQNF
As to conditions: at 0.1 µM.

The target in test [9] is T2, Serine/threonine-protein kinase 3 (Homo sapiens). As to conditions: at 1 µM.
The target of test [10] is Serine/threonine-protein kinase 26 (Homo sapiens) (UniProt Q9P289). As to conditions: at 0.1 µM.
Chain of Serine/threonine-protein kinase 26 (Homo sapiens) (Q9P289 2-416 limits assumed): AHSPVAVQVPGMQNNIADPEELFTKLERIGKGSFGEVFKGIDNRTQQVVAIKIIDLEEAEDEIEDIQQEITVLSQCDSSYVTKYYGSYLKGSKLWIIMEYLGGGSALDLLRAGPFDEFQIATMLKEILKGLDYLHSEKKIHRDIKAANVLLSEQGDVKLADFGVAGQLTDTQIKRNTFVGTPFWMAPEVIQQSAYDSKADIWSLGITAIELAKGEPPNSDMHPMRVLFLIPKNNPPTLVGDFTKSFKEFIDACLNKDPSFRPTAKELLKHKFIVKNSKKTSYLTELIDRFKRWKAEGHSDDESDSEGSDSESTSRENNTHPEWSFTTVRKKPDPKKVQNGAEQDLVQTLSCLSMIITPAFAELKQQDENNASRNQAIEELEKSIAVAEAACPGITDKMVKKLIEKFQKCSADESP
Test [11] shares this target. The following applies: at 1 µM.
Test [12] has as its target Serine/threonine-protein kinase PAK 1 (Homo sapiens) (UniProt Q13153). The following applies: at 0.1 µM.
The target is the same in test [13]. The following applies: at 1 µM.
Test [14] addresses Serine/threonine-protein kinase PAK 2 (Homo sapiens) (UniProt Q13177). The following applies: at 0.1 µM.
Test [15] has the same target. As to conditions: at 1 µM.
In test [16] the target is Serine/threonine-protein kinase PAK 3 (Homo sapiens) (UniProt O75914). The following applies: at 0.1 µM.
Test [17] has the same target. As to conditions: at 1 µM.
For test [18], the target named is Serine/threonine-protein kinase PAK 5 (Homo sapiens) (UniProt Q9P286). The following applies: at 0.1 µM.
Chain of Serine/threonine-protein kinase PAK 5 (Homo sapiens) (Q9P286 whole entry, looked up): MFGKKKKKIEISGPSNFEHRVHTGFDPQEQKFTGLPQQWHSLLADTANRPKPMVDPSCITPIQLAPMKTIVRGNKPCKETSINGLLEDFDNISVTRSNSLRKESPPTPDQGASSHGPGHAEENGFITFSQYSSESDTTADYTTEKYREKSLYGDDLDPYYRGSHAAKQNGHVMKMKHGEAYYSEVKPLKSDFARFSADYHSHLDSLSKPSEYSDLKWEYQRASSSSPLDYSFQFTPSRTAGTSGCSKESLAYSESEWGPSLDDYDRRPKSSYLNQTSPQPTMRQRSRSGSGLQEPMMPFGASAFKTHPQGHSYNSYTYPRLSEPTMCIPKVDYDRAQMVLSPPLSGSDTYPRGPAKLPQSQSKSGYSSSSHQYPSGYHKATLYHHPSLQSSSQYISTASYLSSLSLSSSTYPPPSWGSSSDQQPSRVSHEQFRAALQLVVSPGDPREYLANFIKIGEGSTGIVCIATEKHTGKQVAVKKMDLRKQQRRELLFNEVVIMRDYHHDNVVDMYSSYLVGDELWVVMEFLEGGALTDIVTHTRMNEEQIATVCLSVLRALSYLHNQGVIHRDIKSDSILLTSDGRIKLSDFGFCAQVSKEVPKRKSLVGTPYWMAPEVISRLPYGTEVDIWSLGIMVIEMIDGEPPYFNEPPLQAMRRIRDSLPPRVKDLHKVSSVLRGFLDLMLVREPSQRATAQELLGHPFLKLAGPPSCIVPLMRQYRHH
For test [19] the target is unchanged. The following applies: at 1 µM.
Test [20] concerns the target Serine/threonine-protein kinase PAK 6 (Homo sapiens) (UniProt Q9NQU5). The following applies: at 0.1 µM.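 Further: mean PAK6 inhibition reported from the GSK PKIS screen.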

Chain of Serine/threonine-protein kinase PAK 1 (Homo sapiens) (Q13153 whole entry): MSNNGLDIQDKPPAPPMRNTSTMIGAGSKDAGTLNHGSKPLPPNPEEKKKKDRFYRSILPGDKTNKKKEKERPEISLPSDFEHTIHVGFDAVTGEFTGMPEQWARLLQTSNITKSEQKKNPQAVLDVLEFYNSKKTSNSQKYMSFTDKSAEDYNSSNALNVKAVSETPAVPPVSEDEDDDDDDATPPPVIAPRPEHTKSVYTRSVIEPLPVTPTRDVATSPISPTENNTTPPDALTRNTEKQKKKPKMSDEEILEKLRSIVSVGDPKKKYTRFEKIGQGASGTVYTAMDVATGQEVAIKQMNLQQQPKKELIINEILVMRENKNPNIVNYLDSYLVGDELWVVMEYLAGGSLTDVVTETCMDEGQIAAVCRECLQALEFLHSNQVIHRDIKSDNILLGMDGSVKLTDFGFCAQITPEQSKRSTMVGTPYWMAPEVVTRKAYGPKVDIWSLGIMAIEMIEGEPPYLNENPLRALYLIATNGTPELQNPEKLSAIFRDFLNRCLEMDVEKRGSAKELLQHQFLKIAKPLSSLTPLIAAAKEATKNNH
Chain of Serine/threonine-protein kinase PAK 2 (Homo sapiens) (Q13177 whole entry): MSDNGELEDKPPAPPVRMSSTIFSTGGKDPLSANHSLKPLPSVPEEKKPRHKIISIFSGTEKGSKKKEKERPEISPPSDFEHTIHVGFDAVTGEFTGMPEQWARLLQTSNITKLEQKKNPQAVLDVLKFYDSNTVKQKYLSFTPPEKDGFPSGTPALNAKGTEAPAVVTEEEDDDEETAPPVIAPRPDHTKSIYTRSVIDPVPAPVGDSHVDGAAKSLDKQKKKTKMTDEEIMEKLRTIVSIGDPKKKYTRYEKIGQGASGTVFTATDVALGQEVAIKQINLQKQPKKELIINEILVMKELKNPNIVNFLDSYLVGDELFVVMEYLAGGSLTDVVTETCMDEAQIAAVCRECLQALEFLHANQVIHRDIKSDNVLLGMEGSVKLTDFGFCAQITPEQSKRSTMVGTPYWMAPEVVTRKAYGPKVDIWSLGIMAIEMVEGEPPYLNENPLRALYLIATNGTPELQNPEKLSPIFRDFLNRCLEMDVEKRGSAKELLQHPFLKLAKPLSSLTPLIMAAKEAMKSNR
Chain of Mitogen-activated protein kinase kinase kinase kinase 4 (Homo sapiens) (O95819 2-1239 limits assumed): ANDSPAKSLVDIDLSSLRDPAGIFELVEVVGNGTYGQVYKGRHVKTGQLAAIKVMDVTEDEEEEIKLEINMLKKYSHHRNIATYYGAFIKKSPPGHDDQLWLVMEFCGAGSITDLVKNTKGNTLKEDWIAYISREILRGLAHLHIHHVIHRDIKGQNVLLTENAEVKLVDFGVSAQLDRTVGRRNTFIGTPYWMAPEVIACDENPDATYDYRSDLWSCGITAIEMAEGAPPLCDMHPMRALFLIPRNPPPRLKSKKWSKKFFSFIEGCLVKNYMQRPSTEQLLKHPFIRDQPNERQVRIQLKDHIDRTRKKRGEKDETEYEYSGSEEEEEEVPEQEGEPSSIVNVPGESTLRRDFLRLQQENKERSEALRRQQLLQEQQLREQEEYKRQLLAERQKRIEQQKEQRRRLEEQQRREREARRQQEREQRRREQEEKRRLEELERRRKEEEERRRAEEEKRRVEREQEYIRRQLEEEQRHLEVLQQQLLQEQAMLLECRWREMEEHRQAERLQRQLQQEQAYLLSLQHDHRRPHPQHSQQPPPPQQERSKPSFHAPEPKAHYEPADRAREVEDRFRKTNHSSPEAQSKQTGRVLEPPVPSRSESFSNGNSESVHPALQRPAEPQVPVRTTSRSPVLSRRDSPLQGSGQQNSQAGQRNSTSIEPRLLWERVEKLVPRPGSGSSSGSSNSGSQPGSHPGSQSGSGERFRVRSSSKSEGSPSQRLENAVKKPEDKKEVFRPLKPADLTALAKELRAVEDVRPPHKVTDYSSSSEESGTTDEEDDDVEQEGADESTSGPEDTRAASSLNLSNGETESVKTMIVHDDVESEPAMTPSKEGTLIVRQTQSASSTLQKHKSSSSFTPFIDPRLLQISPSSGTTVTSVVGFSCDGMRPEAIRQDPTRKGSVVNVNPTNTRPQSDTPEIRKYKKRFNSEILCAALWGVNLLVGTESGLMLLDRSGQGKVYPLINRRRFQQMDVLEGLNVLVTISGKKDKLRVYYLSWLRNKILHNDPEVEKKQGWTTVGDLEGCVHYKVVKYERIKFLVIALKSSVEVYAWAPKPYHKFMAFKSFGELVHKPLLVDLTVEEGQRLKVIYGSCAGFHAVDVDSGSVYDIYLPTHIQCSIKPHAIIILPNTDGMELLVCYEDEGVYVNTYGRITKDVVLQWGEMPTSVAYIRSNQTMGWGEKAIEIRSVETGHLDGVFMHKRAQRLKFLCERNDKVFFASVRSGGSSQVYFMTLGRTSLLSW
Chain of Dual specificity mitogen-activated protein kinase kinase 1 (Homo sapiens) (Q02750 whole entry): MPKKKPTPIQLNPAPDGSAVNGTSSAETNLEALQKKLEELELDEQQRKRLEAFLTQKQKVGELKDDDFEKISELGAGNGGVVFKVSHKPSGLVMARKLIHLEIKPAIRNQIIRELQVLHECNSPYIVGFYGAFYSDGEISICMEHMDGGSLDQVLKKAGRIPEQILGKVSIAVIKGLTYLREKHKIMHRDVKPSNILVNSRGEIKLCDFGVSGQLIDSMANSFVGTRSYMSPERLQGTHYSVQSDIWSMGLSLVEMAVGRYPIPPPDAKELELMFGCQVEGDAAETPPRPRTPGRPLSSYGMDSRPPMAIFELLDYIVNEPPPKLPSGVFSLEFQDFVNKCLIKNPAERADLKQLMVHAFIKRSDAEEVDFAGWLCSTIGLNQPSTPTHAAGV
Chain of Serine/threonine-protein kinase PAK 6 (Homo sapiens) (Q9NQU5 whole entry, looked up): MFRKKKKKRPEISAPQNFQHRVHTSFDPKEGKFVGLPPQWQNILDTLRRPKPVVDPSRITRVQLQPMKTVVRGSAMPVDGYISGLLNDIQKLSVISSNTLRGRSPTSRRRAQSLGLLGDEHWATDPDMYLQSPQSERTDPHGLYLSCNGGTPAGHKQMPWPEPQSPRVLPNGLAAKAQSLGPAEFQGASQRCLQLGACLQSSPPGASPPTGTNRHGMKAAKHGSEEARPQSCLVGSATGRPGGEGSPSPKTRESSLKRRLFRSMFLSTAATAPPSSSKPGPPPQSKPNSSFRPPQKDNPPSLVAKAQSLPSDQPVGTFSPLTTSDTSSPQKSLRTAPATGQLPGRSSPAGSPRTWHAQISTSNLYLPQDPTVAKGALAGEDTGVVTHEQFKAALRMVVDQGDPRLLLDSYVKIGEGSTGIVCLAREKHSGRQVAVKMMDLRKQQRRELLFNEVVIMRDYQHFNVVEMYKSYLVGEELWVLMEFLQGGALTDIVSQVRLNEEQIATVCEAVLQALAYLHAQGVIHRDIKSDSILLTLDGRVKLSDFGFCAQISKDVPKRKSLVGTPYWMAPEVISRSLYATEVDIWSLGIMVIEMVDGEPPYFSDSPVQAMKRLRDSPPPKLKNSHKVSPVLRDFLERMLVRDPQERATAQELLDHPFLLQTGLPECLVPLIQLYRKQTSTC

In the case of `NC(=O)c1sc(-n2cnc3ccc(C(F)(F)F)cc32)cc1OCc1ccccc1Br`, the inhibition – broadly, the relative decrease from the control value, in per cent – in [1] worked out at 10.4%; in test [2] it was 4.95%; in [3], 5.45%; in [4], 4.02%; in [5], 11%; in [6], 2.27%. The inhibition is 3.83% in test [7]; 3.43% in test [8]; 4.74% in [9]; -0.65% in test [10]; 0.41% in test [11]; 5.7% in test [12]. The inhibition in [13] was 7.84%; in [14], 0.77%; in test [15], 1.46%; in test [16], 3.71%; in test [17], 3.48%; in test [18], 1.98%. Moreover, the inhibition in [19] was 3.21%; in [20], -5.11%.
For the compound `COc1ccc(-c2cc(-c3c[nH]nc3-c3ccccn3)ccn2)cc1`, the inhibition was 80.3% in test [1]; 6.36% in test [2]; 4.25% in test [3]; 24.6% in test [4]; 72.7% in [5]; 7.65% in [6]. The inhibition in [7] was 10.6%; in [8] it was 9.35%; in test [9], 10.1%; in [10], -2.95%; in test [11], -0.46%; in test [12], 0.78%. Also, the inhibition was found to be 3.96% in [13]; 2.66% in test [14]; 1.63% in test [15]; 5.46% in test [16]; 5.49% in test [17]; 3.54% in test [18]. In addition, the results for the inhibition in test [19] and in test [20] were 1.94% and 6.89%, respectively.
`COc1ccc(CNC(=O)c2ccc(-c3cc(-c4nnc(C)o4)ccc3C)cc2)cc1`: the inhibition worked out at 16.3% in test [1]; 3.35% in test [2]; 0.16% in [3]; 3.36% in [4]; 12.7% in test [5]; 7.99% in [6]. The inhibition in [7] was 14.7%; in [8] it was 6.56%; in [9], 13.6%; in [10], 3.07%; in test [11], 4.31%; in test [12], 5.02%. The inhibition in test [13] was found to be 5.86%; in test [14] it was 0.61%; in test [15], 0.95%; in [16], 1.81%; in [17] it was 3.19%; in test [18], 8.37%. Also, the inhibition in test [19] was 8.19%; in test [20] it was 5.26%.
As to `CC(C)(CO)CNC(=O)c1ccc2c(c1)/C(=N/Nc1ccc(S(N)(=O)=O)cc1)C(=O)N2`, the inhibition is 18.8% in test [1]; 6.31% in test [2]; 43.1% in [3]; 1.9% in [4]; 13.1% in [5]; 40.7% in test [6]. Besides, the inhibition in test [7] is 80.2%; in [8] it was 31.6%; in test [9], 77.1%; in [10], 0.44%; in test [11], 7.27%; in test [12], 3.17%. Moreover, the inhibition in test [13] is 3.48%; in test [14], -1.4%; in test [15], -0.42%; in test [16] it was -1.02%; in test [17] it was 0.96%; in [18] it was -0.42%. Further, the inhibition in test [19] came out at 0.12%; in [20] it was 2.03%.
In the case of `COc1cccc(-c2c[nH]c3c(N/N=C/c4ccncc4)ncnc23)c1`, the inhibition in test [1] was 74.5%; in test [2], 1.76%; in [3] it was 6.21%; in test [4] it was 17.5%; in test [5], 61.9%; in [6] it was 5.59%. For the same compound, the inhibition in [7] came out at 15.2%; in [8], 4.97%; in test [9] it was 13.2%; in [10] it was 2.3%; in test [11], 20.3%; in [12], 2.35%. Further, the inhibition in test [13] was found to be 1.11%; in [14], 0.94%; in test [15], 0.74%; in [16] it was 1.83%; in [17], 2.84%; in [18] it was 0.46%. Also, the inhibition in test [19] turned out to be 0.73%; in test [20], 5.9%.
For `CC1=C(C(=O)Nc2cc(Cl)c3[nH]ncc3c2)C(c2ccc(C(F)(F)F)cc2)CC(=O)N1` (stereo not given), the inhibition was 10.2% in [1]; 9.84% in test [2]; 35.5% in test [3]; 4.68% in test [4]; 9.18% in test [5]; 3.11% in test [6]. Also, the inhibition in test [7] worked out at 5.19%; in test [8], 1.89%; in test [9], 4.7%; in test [10], 0.06%; in [11], 8.39%; in [12], 3.76%. The inhibition was determined as 4.55% in test [13]; 0.71% in test [14]; 2.32% in test [15]; 4.06% in test [16]; 3.69% in test [17]; 0.42% in [18]. The results for the inhibition in [19] and in test [20] were 4.84% and -4.08%, respectively.
